According to PubChem BioAssay AID1159580 (chemical genetic matrix, 2015):
Where “and” joins values, the source holds several entries; their conditions need not be identical. Equal values may be shown once. Out of some 5,500 compounds screened, about 2,000 (36%) were called active. Roughly 18% stayed inconclusive and do not appear here. No stated cut-off is given here; in the data, active means normalized growth mostly below about 0.91 (no sharp cut-off); inconclusive means no clear call, values can overlap the other calls; inactive means mostly above about 0.92. The list shows a part of the results.

Test: chemical genetic growth profiling, strain panel (AID 1159580);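 further: tested at 20 µM; growth read once vehicle control cultures reached saturation at 30 °C; 1 = growth at the plate median or of vehicle wells; lower values mean less growth of the strain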
Conditions: S. cerevisiae deletion strains, growth OD

Measured: normalized growth

CC(C)C(C)/C=C/C(C)C1CCC2C3=CC=C4CC(O)CCC4(C)C3CCC21C (configuration not stated)
active: locus YAL026C, strain drs2, active compounds read low 0.856 | locus YBR009C, strain hhf1, active compounds read low 0.893 | locus YBR021W, strain FUR4, active compounds read low 0.814 | locus YDL134C, strain PPH21, active compounds read low 0.86 | locus YDR137W, strain rgp1, active compounds read low 0.819 | locus YDR162C, strain NBP2, active compounds read low 0.732 | locus YDR392W, strain spt3, active compounds read low 0.635 | locus YDR502C, strain sam2, active compounds read low 0.917 | locus YGL078C, strain dbp3, active compounds read low 0.908 | locus YGL248W, strain PDE1, active compounds read low 0.862 | locus YGL253W, strain hxk2, active compounds read low 0.861 | locus YJL095W, strain BCK1 (second series), active compounds read low 0.898 | locus YJL164C, strain tpk1, active compounds read low 0.905 | locus YJL166W, strain qcr8, active compounds read low 0.86 | locus YLR262C, strain YPT6 (second series), active compounds read low 0.727 | locus YLR330W, strain CHS5, active compounds read low 0.844 | locus YLR418C, strain cdc73, active compounds read low 0.666 | locus YNL071W, strain lat1, active compounds read low 0.773 | locus YNL307C, strain MCK1, active compounds read low 0.774 | locus YOR270C, strain vph1, active compounds read low 0.681 | locus YPR163C, strain tif3, active compounds read low 0.828
inactive: locus YAL013W, strain DEP1, active compounds read low 0.935 | locus YAL021C, strain ccr4, active compounds read low 1 | locus YAL030W, strain snc1, active compounds read low 0.995 | locus YBL061C, strain skt5, active compounds read low 0.996 | locus YBR023C, strain chs3, active compounds read low 0.992 | locus YBR171W, strain sec66, active compounds read low 1.01 | locus YBR229C, strain ROT2, active compounds read low 1.01 | locus YBR231C, strain swc5, active compounds read low 1 | locus YBR279W, strain paf1, active compounds read low 1 | locus YCL011C, strain gbp2, active compounds read low 0.974 | locus YCL016C, strain dcc1, active compounds read low 1.01 | locus YCL029C, strain bik1, active compounds read low 0.996 | locus YCL061C, strain MRC1, active compounds read low 1.01 | locus YCL069W, strain vba3, active compounds read low 1.01 | locus YCR088W, strain abp1, active compounds read low 1.01 | locus YDL005C, strain med2, active compounds read low 0.996 | locus YDL035C, strain GPR1, active compounds read low 0.943 | locus YDL040C, strain nat1, active compounds read low 1.01 | locus YDL074C, strain BRE1, active compounds read low 0.848 | locus YDL101C, strain DUN1, active compounds read low 0.965 | locus YDL185W, strain tfp1, active compounds read low 1.01 | locus YDL192W, strain arf1, active compounds read low 0.959 | locus YDR001C, strain nth1, active compounds read low 1.01 | locus YDR069C, strain doa4, active compounds read low 0.957 | locus YDR101C, strain arx1, active compounds read low 1.02 | locus YDR159W, strain sac3, active compounds read low 0.935 | locus YDR195W, strain ref2 1.08 | locus YDR297W, strain sur2, active compounds read low 0.993 | locus YDR318W, strain mcm21, active compounds read low 0.958 | locus YDR334W, strain swr1, active compounds read low 1.01 | locus YDR335W, strain msn5, active compounds read low 0.958 | locus YDR388W, active compounds read low 1 | locus YEL003W, strain gim4, active compounds read low 0.986 | locus YEL037C, strain rad23, active compounds read low 0.989 | locus YEL061C, strain CIN8 (second series), active compounds read low 1 | locus YER015W, strain faa2, active compounds read low 1.01 | locus YER016W, strain bim1, active compounds read low 0.987 | locus YER110C, active compounds read low 0.996 | locus YER111C, strain swi4, active compounds read low 0.982 | locus YER155C, strain BEM2 (second series), active compounds read low 0.968 | locus YER155C, strain BEM2, active compounds read low 0.975 | locus YER167W, strain BCK2, active compounds read low 1.01 | locus YFR010W, strain ubp6, active compounds read low 0.992 | locus YGL086W, strain mad1, active compounds read low 0.962 | locus YGL167C, strain pmr1, active compounds read low 0.998 | locus YGL173C, strain kem1, active compounds read low 0.99 | locus YGL227W, strain vid30, active compounds read low 0.995 | locus YGL240W, strain doc1, active compounds read low 0.928 | locus YGR135W, strain pre9, active compounds read low 0.928 | locus YGR229C, strain SMI1, active compounds read low 0.831 | locus YGR252W, strain gcn5, active compounds read low 0.798 | locus YHR013C, strain ard1, active compounds read low 0.972 | locus YHR027C, strain rpn1, active compounds read low 0.999 | locus YHR030C, strain SLT2, active compounds read low 0.964 and 1.01 | locus YHR079C, strain IRE1 (second series), active compounds read low 0.998 | locus YHR079C, strain IRE1, active compounds read low 1.01 | locus YHR094C, strain hxt1, active compounds read low 1.01 | locus YHR129C, strain ARP1, active compounds read low 0.962 | locus YHR142W, strain chs7, active compounds read low 0.884 | locus YHR200W, strain rpn10, active compounds read low 0.994 | locus YIL066C, strain RNR3, active compounds read low 0.97 | locus YIL073C, strain SPO22, active compounds read low 0.863 | locus YIL125W, strain kgd1, active compounds read low 1.03 | locus YIR030C, strain dcg1, active compounds read low 1.01 | locus YJL092W, strain hpr5, active compounds read low 1.01 | locus YJL095W, strain BCK1, active compounds read low 0.835 and 1.02 | locus YJL115W, strain asf1, active compounds read low 1.01 | locus YJL129C, strain trk1, active compounds read low 0.978 | locus YJL134W, strain LCB3, active compounds read low 1.01 | locus YJL154C, strain vps35, active compounds read low 1.01 | locus YJL168C, strain set2, active compounds read low 1.02 | locus YJL187C, strain SWE1 (second series), active compounds read low 0.936 | locus YJL187C, strain SWE1, active compounds read low 0.989 | locus YJR043C, strain POL32, active compounds read low 1.03 | locus YJR066W, strain TOR1, active compounds read low 0.921 | locus YJR075W, strain HOC1, active compounds read low 0.978 | locus YKL009W, strain mrt4, active compounds read low 0.926 | locus YKL068W, active compounds read low 1.01 | locus YKL085W, strain MDH1 (second series), active compounds read low 1 | locus YKL085W, strain MDH1, active compounds read low 1 | locus YKL160W, strain elf1, active compounds read low 0.989 | locus YKR001C, strain vps1, active compounds read low 0.9 | locus YKR026C, strain gcn3, active compounds read low 0.99 | locus YKR091W, strain srl3, active compounds read low 0.998 | locus YLL001W, strain dnm1, active compounds read low 0.96 | locus YLL026W, active compounds read low 0.984 | locus YLL041C, strain sdh2, active compounds read low 1.01 | locus YLR027C, strain aat2, active compounds read low 0.972 | locus YLR039C, strain RIC1, active compounds read low 0.806 | locus YLR058C, strain SHM2, active compounds read low 0.946 | locus YLR102C, strain apc9, active compounds read low 1.02 | locus YLR113W, strain HOG1, active compounds read low 1 | locus YLR221C, strain rsa3, active compounds read low 0.938 | locus YLR258W, strain gsy2, active compounds read low 0.959 | locus YLR262C, strain YPT6, active compounds read low 0.801 | locus YLR268W, strain sec22, active compounds read low 0.968 | locus YLR320W, strain mms22, active compounds read low 0.929 | locus YLR342W, strain FKS1, active compounds read low 0.997 | locus YLR357W, strain rsc2, active compounds read low 1.01 | locus YLR370C, strain arc18, active compounds read low 0.989 | locus YLR371W, strain rom2, active compounds read low 1.05 | locus YLR384C, strain iki3, active compounds read low 0.988 | locus YML016C, strain PPZ1, active compounds read low 0.973 | locus YML032C, strain rad52, active compounds read low 0.973 | locus YML120C, strain ndi1, active compounds read low 0.985 | locus YML124C, strain tub3, active compounds read low 1 | locus YMR058W, strain fet3, active compounds read low 0.956 | locus YMR078C, strain ctf18, active compounds read low 1 | locus YMR125W, strain sto1, active compounds read low 1.01 | locus YMR205C, strain PFK2, active compounds read low 0.937 | locus YMR223W, strain ubp8, active compounds read low 0.941 | locus YMR231W, strain pep5, active compounds read low 0.998 | locus YMR307W, strain GAS1, active compounds read low 0.797 | locus YNL067W, strain RPL9B, active compounds read low 0.924 | locus YNL128W, strain TEP1, active compounds read low 0.994 | locus YNL153C, strain GIM3, active compounds read low 0.966 | locus YNL183C, strain NPR1, active compounds read low 0.951 | locus YNL209W, strain ssb2, active compounds read low 1 | locus YNL233W, strain BNI4, active compounds read low 0.887 | locus YNL248C, strain rpa49, active compounds read low 0.939 | locus YNL250W, strain rad50, active compounds read low 0.952 | locus YNL271C, strain bni1, active compounds read low 0.979 | locus YNL298W, strain CLA4, active compounds read low 0.977 | locus YNL322C, strain KRE1 (second series), active compounds read low 0.996 | locus YNR049C, strain mso1, active compounds read low 0.998 | locus YNR052C, strain pop2, active compounds read low 0.952 | locus YOL012C, strain htz1 1.19 | locus YOL147C, strain pex11, active compounds read low 0.996 | locus YOR001W, strain rrp6, active compounds read low 0.996 | locus YOR061W, strain CKA2, active compounds read low 0.933 | locus YOR069W, strain VPS5, active compounds read low 0.98 | locus YOR070C, strain gyp1, active compounds read low 0.976 | locus YOR080W, strain dia2, active compounds read low 1.02 | locus YOR083W, strain WHI5, active compounds read low 0.991 | locus YOR106W, strain vam3, active compounds read low 0.889 | locus YOR136W, strain idh2, active compounds read low 0.962 | locus YOR144C, strain elg1, active compounds read low 1 | locus YOR184W, strain ser1, active compounds read low 0.952 | locus YOR231W, strain MKK1, active compounds read low 0.995 | locus YOR265W, strain rbl2, active compounds read low 1.01 | locus YOR290C, strain snf2, active compounds read low 0.929 | locus YOR316C, strain cot1, active compounds read low 1 | locus YPL051W, strain arl3, active compounds read low 0.995 | locus YPL078C, strain atp4, active compounds read low 0.957 | locus YPL106C, strain sse1, active compounds read low 1.12 | locus YPL240C, strain hsp82, active compounds read low 1.01 | locus YPL256C, strain CLN2, active compounds read low 1.02 | locus YPR119W, strain clb2, active compounds read low 1.02 | locus YPR141C, strain kar3, active compounds read low 1.01 | locus YPR167C, strain met16, active compounds read low 0.956 | strain wtn01, active compounds read low 0.969
